# From PubChem BioAssay
# Compounds with a hit are over-represented: about 2.1% of the library has one in this group of screens.
# rRNA inh HTS = reduced GFP signal of wild-type E. coli, primary screen, bacterial rRNA inhibitor project, GFP/RFP fluorescence, OD600, single point. E. coli WT GFP vs humanized-ribosome RFP mutants, 24 h; active compounds read low; DMSO median 0, no signal -100. GFP signal change (wild-type ribosome), % (no concentration beside the values). 350,000 compounds, 1.6% hits;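 active = significant combined selectivity score with lowered wild-type GFP, culture density cut under 30%, mutant RFP and density less affected; inactive = any of these conditions unmet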
# CFTR F508del cor = F508del CFTR correction, initial screen, CFBE line, single point; CFBE cells, YFP halide quenching; stimulated with forskolin plus potentiator P3; % fluorescence drop versus neutral controls; 350,000 compounds, 0.36% hits; activity (quench increase), % at 7.58 µM;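 active = mean added fluorescence quench of at least 8% versus neutral control, with both replicates also reaching 8%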;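 note: cells transiently co-express mutant CFTR-F508del with the halide-sensitive YFP; corrector assay measuring rescue of mutant channel to the surface after 24 h compound exposure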
# ARNT-TACC3 inh = disruptors of ARNT/TACC3 protein interaction, primary screen, biochemical, AlphaScreen, single concentration | Transforming acidic coiled-coil-containing protein 3 (Homo sapiens), Q9Y6A5 | AlphaScreen His-ARNT PAS-B/GST-TACC3 binding, luminescence; TACC3 fragment carries E629A point mutation | inhibition, % at 9.99 µM | 390,000 compounds, 0.66% hits;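 active = mean inhibition of replicates at least 50% and at least half of replicates each reaching 50%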
# ERAP1 inh = human ERAP1 aminopeptidase inhibitors, primary screen, biochemical, single point, plate reader; Endoplasmic reticulum aminopeptidase 1 (Homo sapiens), Q9NZ08; recombinant ERAP1, Leu-AMC fluorescence, 60 min; inhibition, % at 10.7 µM; 340,000 compounds, 0.15% hits;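 active = mean replicate inhibition of at least 30%, or all replicates individually reaching that 30% level; inactive = mean below 30% and not every replicate reaching it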
# Target sequence (Q9NZ08 whole entry, looked up): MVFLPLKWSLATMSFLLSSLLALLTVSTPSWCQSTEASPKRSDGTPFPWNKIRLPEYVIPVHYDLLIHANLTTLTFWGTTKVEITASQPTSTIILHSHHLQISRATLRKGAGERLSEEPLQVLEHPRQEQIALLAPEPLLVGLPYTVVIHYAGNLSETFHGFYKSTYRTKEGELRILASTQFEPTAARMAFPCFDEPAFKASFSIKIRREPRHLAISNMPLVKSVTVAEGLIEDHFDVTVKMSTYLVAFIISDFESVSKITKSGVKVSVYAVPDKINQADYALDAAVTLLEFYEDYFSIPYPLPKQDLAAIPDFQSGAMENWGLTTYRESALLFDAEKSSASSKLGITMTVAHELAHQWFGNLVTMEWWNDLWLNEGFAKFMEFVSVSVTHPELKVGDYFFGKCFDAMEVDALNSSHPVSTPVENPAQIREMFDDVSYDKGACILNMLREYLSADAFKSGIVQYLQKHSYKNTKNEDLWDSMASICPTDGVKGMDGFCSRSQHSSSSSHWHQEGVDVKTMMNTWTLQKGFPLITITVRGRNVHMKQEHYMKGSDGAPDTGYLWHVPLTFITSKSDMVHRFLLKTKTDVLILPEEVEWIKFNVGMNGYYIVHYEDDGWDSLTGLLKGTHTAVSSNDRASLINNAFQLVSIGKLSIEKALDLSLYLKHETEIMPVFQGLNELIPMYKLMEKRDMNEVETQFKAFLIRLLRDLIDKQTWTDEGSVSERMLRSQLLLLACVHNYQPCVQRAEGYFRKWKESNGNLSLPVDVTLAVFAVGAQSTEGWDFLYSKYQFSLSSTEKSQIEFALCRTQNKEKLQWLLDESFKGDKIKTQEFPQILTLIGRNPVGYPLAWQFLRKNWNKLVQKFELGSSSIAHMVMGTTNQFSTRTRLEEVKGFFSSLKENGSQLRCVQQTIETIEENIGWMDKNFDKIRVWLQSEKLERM
# PvdQ acylase = P. aeruginosa PvdQ acylase inhibitors, primary screen, biochemical, fluorescence, plate reader and imaging, single point; inhibition, % at 10 µM; purified PvdQ acylase; 340,000 compounds, 0.063% hits; in the data active = inhibition above about 30%, passing the limit was not always enough
# A number is an active result; 0 = inactive; - = no result given.
SMILES,rRNA inh HTS,CFTR F508del cor,ARNT-TACC3 inh,ERAP1 inh,PvdQ acylase
C[C@]12c3[nH]c4ccc(Cl)cc4c3CCN1C(=O)[C@@H](CC(=O)NCc1ccco1)C[C@@H]2C(=O)N1CCOCC1,-23,0,0,-,0
c1ccc2cc(-c3csnn3)ccc2c1,-,-,0,-,35
Cc1nn(-c2ccccc2)c(Cl)c1/C=N/NC(=O)OC(C)(C)C,-20.1,-,0,0,0
O=C(/C=C/c1ccccc1)NC(=S)NNC(=O)c1cnccn1,-,0,60,-,0
CCOc1cccc2sc(N(CCCN(C)C)C(=O)c3ccc(S(=O)(=O)N4CCCCCC4)cc3)nc12,-24,0,0,0,0
Cc1cc(C)cc(OCC(=O)OCc2cc([N+](=O)[O-])cc3c2OCOC3)c1,0,0,0,0,0
CC(C)NC(=O)N(C)C[C@H]1Oc2ccc(NC(=O)C3CC3)cc2CC(=O)N([C@H](C)CO)C[C@@H]1C,0,0,0,0,-
Cc1c(CCC(=O)O)c(=O)oc2cc3occ(-c4ccc(Cl)cc4)c3cc12,0,0,45.2,0,0
Cc1ccc(S(=O)c2ccc(C)cc2)cc1,-,-,0,-,79
COc1ccc(C(=O)COC(=O)c2ccccc2O)c(OC)c1,-18,0,0,0,0
COc1cc(/C=C/C(=O)O)cc(S(=O)(=O)Nc2ccc3cn[nH]c3c2)c1OC,0,8.8,-,0,0
C[C@H]1CN([C@@H](C)CO)C(=O)c2cc(NC(=O)Cc3ccccc3)ccc2O[C@H]1CN(C)C(=O)Nc1ccc(F)cc1,0,0,0,0,-
CCN(C[C@H]1N[C@@](CC)(C(=O)OC)[C@H]2C(=O)N(C)C(=O)[C@@H]12)C(=O)Nc1ccc(C(F)(F)F)cc1,-24.4,0,0,0,0
O=C(N/N=C/c1c(O)ccc2ccccc12)c1ccc(Br)o1,0,12,0,0,0
COc1cc2c(C#N)c(N3CCN(C)CC3)nc(N)c2c(N)n1,-,-,0,-,0
Cc1ccc(S(=O)(=O)N(C)C[C@H]2Oc3c(NS(=O)(=O)c4ccc(Cl)cc4)cccc3C(=O)N([C@@H](C)CO)C[C@H]2C)cc1,0,0,-,0,-
COc1cc(/C=C(\C#N)c2nc3ccccc3[nH]2)cc(OC)c1O,0,10,0,0,0
COc1ccc(-c2nnc(NC(=O)c3ccc(S(=O)(=O)N(C)CC4CCCO4)cc3)o2)c(OC)c1 (stereo not given),0,0,45,0,0
C[C@@H]1CCCCO[C@H](CN(C)C)[C@@H](C)CN([C@H](C)CO)C(=O)c2cc(NC(=O)C3CCCCC3)ccc2O1,0,0,0,0,-
c1ccc(CN2CCN(C3CCCSc4ccccc43)CC2)cc1 (stereo not given),-30,0,0,0,0
CCN(Cc1ccccc1)S(=O)(=O)c1ccc(C(=O)Nc2nnc(C3CC3)o2)cc1,0,0,0,0,0
COc1cc(OC)c(C(=O)/C=C/c2ccc(OCc3ccccc3)c(OC)c2)c(OC)c1,0,0,0,0,0
CN1[C@@H]2c3ccc(/C=C/c4ccccc4)c(=O)n3C[C@@H]2[C@@H](CO)[C@@H]1C(=O)NC1CCCC1,0,0,-,0,-
CCCC(=O)N1C[C@H]2[C@@H](c3ccccc31)[C@@H](CO)N2C(=O)Nc1ccc(F)cc1,0,0,0,0,-
CC(C)C(=O)Nc1ncc(Cc2ccc(Cl)cc2)s1,-28,0,0,0,0
SMILES,rRNA inh HTS,CFTR F508del cor,ARNT-TACC3 inh,ERAP1 inh,PvdQ acylase
O=C(O)CCCCCCCCc1cn(Cc2ccc(C(=O)c3ccccc3)cc2)nn1,0,14.1,0,0,0
O=C(NCc1ccccc1)[C@]1(CCS(=O)(=O)c2ccccc2)N=C(c2ccc(OCCCO)cc2)O[C@@H]1c1ccccc1,-,0,-,0,-
CCOC(=O)c1sc(/N=C/N(C)C)c(C(=O)OCC)c1C,-,-,0,-,0
COCC(=O)NC[C@@H]1[C@@H](c2ccc(C3=CCCC3)cc2)[C@H](CO)N1C(=O)C1CC1,0,0,0,-,-
CC(=O)c1cccc(-c2ccnc3c2CC(C(=O)NCc2ccco2)O3)c1 (stereo not given),0,13,-,0,-
C[C@H](CO)N1C[C@H](C)[C@H](CN(C)C(=O)Nc2ccc(C(F)(F)F)cc2)OCCCC[C@H](C)Oc2ccc(NS(=O)(=O)c3ccccc3)cc2C1=O,0,0,0,0,-
COCc1nnc(NC(=O)c2ccc(S(=O)(=O)N(C)Cc3ccccc3)cc2)o1,0,0,49,0,0
CCCc1ccc(OCc2ccc(C(=O)N3CCCC3)o2)cc1,0,0,0,0,0
O=C(O)c1ccc(N2C(=O)C3C4c5ccccc5C(Br)(c5ccccc54)C3C2=O)cc1 (stereo not given),-36,0,0,0,0
CO[C@H]1CN(C)C(=O)c2cc(NC(=O)C3CCCCC3)ccc2OC[C@H](C)N(Cc2nccs2)C[C@@H]1C,0,0,0,0,-
CC(C)CC#Cc1ccc([C@@H]2[C@@H](CO)N3CCCCN(C(=O)NC4CCCC4)C[C@H]23)cc1,0,9.8,0,0,-
COc1cccc(NC(=O)CSc2nc3c([nH]c4ccccc43)c(=O)n2C)c1,0,0,0,0,0
Cc1ccc(S(=O)(=O)Nc2ccc3c(c2)C(=O)N([C@@H](C)CO)C[C@H](C)[C@@H](CN(C)C(=O)Nc2ccc4c(c2)OCO4)OCCCC[C@@H](C)O3)cc1,0,0,0,0,-
CN(C)Cc1c(C(C)(C)O)[nH]c2cc(C(F)(F)F)ccc12,0,0,-,0,-
CC(C)n1c(C(=O)OCC(=O)NCc2ccc3c(c2)OCO3)cc2sccc21,-25,0,0,0,0
CCCC(=O)Nc1ccc2c(c1)nc(CN1CCN(C(=O)OCC)CC1)n2C,0,0,0,0,0
C/C=C/c1cnc2c(c1)C(=O)N([C@H](C)CO)C[C@@H](C)[C@@H](CN(C)C(=O)Nc1ccc(C(F)(F)F)cc1)O2,0,0,0,0,-
CC(C)NC(=O)N(C)C[C@@H]1OCCCC[C@H](C)Oc2ccc(NC(=O)Cc3ccccc3)cc2C(=O)N([C@H](C)CO)C[C@H]1C,0,0,0,0,-
O=C(N/N=C/C(Br)=C/c1ccccc1)C(O)c1ccccc1 (stereo not given),-27.4,0,0,0,0
CCCNC(=O)Nc1ccc2c(c1)C(=O)N(C)C[C@@H](OC)[C@H](C)CN(C(=O)C1CCOCC1)[C@H](C)CO2,0,0,0,0,-
N#CC(CCc1ccc([N+](=O)[O-])cc1)(CCc1ccc([N+](=O)[O-])cc1)C(N)=O,-19.3,0,0,0,0
O=C(O)c1ccnc(C(=O)O)c1,-,-,57,-,0
O=C(C[C@H]1C[C@@H]2c3cc(NC(=O)C4CCC4)ccc3O[C@@H]2[C@@H](CO)O1)NCc1cccnc1,0,0,-,0,-
CN1C(=O)c2cc(NC(=O)c3ccc(F)cc3)ccc2OC[C@@H]2O[C@H](CC(=O)N3CCOCC3)CC[C@H]21,0,0,0,0,-
COCc1cn(CC[C@@H]2CC[C@@H](NC(=O)Nc3ccc(F)cc3)[C@@H](CO)O2)nn1,0,0,0,0,-
O=C(Cc1ccccn1)NCC[C@@H]1CC[C@H](NC(=O)Nc2ccc(C(F)(F)F)cc2)[C@@H](CO)O1,0,14.2,0,0,-
CN(CCCC(=O)O)c1ccc(N=Nc2ccc([N+](=O)[O-])cc2)cc1,-31,0,0,0,0
NC(=O)Cc1ccc(C(=O)c2ccc(Cl)cc2)s1,-24,0,0,0,0
